High-throughput results from PubChem BioAssay.
Sampled rows, rich in hits. Any-hit rate of the full collection: about 7.9%.
MCF10A rerep: inducers of DNA re-replication in MCF 10A breast cells | MCF 10A DNA re-replication, Hoechst nuclear intensity, 48 h | Potency, µM (series often up to 46.1 µM), actives largely listed as activators | 350,000 compounds, 2.9% hits | AID 624296; also: nearly all actives have a fitted effect of over 50% in size
SW480 rerep: DNA re-replication induction in SW480 cells | SW480 DNA re-replication, Hoechst DNA content imaging, 48 h | Potency, µM (highest dose often 46.1 µM), most hits filed as activators | 340,000 compounds, 1.8% hits; also: nearly all actives have a fitted effect of over 55% in size
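First, 250 cells per well were seeded. Next, compound or vehicle (23 nL) was pinned in, plates sat 48 hr at 37 C. Finally Hoechst was added for 40 min before fluorescence scanning.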
KB-V1 cytotox: kills drug-selected multidrug resistant KB-V1 cells; KB-V1 MDR cells viability, CellTiter-Glo, 72 h; Potency, µM (highest dose often 46.1 µM), usual class: cytotoxic; 400,000 compounds, 3.4% hits; AID 1347076; also: nearly all actives have a fitted effect of over 60% in size
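Following 72 h at 37 degrees C with compound, KB-V1 cell viability was read by CellTiter-Glo luminescence, medium being phenol-red-free DMEM plus 10% FBS; concentration-response parameters came from normalized, curve-fitted qHTS data.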
HT1080NT lethal: kills 2HG-producing HT-1080-NT fibrosarcoma cells. HT-1080-NT fibrosarcoma viability, CellTiter-Glo ATP luminescence, 48 h. Potency, µM (series often up to 46.1 µM), most hits filed as cytotoxic. 360,000 compounds, 1.6% hits. AID 686970;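 also: NT is the 2HG producing partner of a matched IDH1 knockdown line; nearly all actives have a fitted effect of over 55% in size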
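750 cells/well, RPMI + 5% FBS; 2 h settle, compound pin-transfer, 48 h at 37 degrees C. CellTiter-Glo 10 min RT, luminescence. Normalized to DMSO and media-only wells.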
HT1080 IDH1KD tx: kills HT-1080 cells with IDH1 knockdown. HT-1080 IDH1 knockdown viability, ATP luminescence, 48 h. 360,000 compounds, 2% hits. Potency, µM (doses to about 46.1 µM), usual class: cytotoxic
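Cytotoxicity counter-line: IDH1KD HT-1080, 48 h, CellTiter-Glo. Curves classed by r2, magnitude and activity.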
KB-3-1 tox: kills parental KB-3-1 adenocarcinoma cells; KB-3-1 viability, CellTiter-Glo ATP luminescence, 72 h; AID 1347075; 400,000 compounds, 1.4% hits; Potency, µM (titrated, usually from 46.1 µM), hits mostly cytotoxic; also: nearly all actives have a fitted effect of over 60% in size
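Using CellTiter-Glo luminescence, growth of non-resistant KB-3-1 adenocarcinoma cells is assessed 72 h after pin-tool compound addition at 37 °C. Normalized responses across the concentration series yield fitted curves.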
Hits are given with their value; [ ] = another dose, or the depositor's remark. Calls follow the shape of the dose curve; as a rule, active = well fitted curve in the direction sought with a large enough effect; inconclusive = small, poorly fitted or top-dose-only effect, or another doubt; inactive = no such curve, though single readings can be large; an effect the other way counts as inactive or inconclusive.

COc1ccc(CNCCCSc2ncccn2)cc1OC was read as MCF10A rerep inactive, SW480 rerep inactive, KB-V1 cytotox inactive, HT1080NT lethal inactive, HT1080 IDH1KD tx inactive and KB-3-1 tox inactive.
`Cc1c(Cl)c(C(=O)NC2C3CC4CC(C3)CC2C4)nn1C` (stereo not given) gave MCF10A rerep inactive, SW480 rerep inactive, KB-V1 cytotox 14.6µM, HT1080NT lethal inactive, HT1080 IDH1KD tx inactive and KB-3-1 tox inactive.
`CCN(CC)CCCNC(=O)c1cc(-c2ccccc2)c(N2CCCCC2)s1` gave MCF10A rerep inactive, SW480 rerep inactive, KB-V1 cytotox inconclusive, HT1080NT lethal inconclusive, HT1080 IDH1KD tx inconclusive and KB-3-1 tox 18.4µM.
COc1ccc(CNC(=O)Nc2ccc3c(c2)c(=O)n(C)n3Cc2cc(C)cc(C)c2)cc1 was read as KB-V1 cytotox inactive, HT1080NT lethal inactive, HT1080 IDH1KD tx inactive and KB-3-1 tox inactive.
`CCCC(=O)N1CCCC(c2cc(C(=O)NCc3cccnc3)no2)C1` (stereo not given) gave KB-V1 cytotox inactive, HT1080NT lethal inactive, HT1080 IDH1KD tx inactive and KB-3-1 tox inactive.
Screening NS(=O)(=O)c1cccc(NC(=O)COC(=O)Cn2cnc3ccccc32)c1 returned MCF10A rerep inactive, SW480 rerep inactive, KB-V1 cytotox inactive, HT1080NT lethal inactive, HT1080 IDH1KD tx inconclusive and KB-3-1 tox inactive.
Screening CCOc1ccc(-n2c(C)nnc2SCC(=O)N(CC)CC)cc1 returned MCF10A rerep inactive, SW480 rerep inactive, KB-V1 cytotox 16µM, HT1080NT lethal inactive, HT1080 IDH1KD tx inactive and KB-3-1 tox inactive.
CCc1nnc(NC(=O)CN2CCN(Cc3ccc(C)cc3)CC2)s1 was read as MCF10A rerep 0.92µM, SW480 rerep inconclusive, KB-V1 cytotox inactive, HT1080NT lethal inactive, HT1080 IDH1KD tx inactive and KB-3-1 tox inactive.
For Cc1nn(-c2ccccc2)c2c1/C(=N/O)CC(C)(C)C2 the results were MCF10A rerep inactive, SW480 rerep inactive, KB-V1 cytotox 16.4µM, HT1080NT lethal inactive, HT1080 IDH1KD tx inactive and KB-3-1 tox inactive.
For Oc1c(CN2CCOCC2)cc(CN2CCOCC2)c(O)c1O the results were MCF10A rerep inactive, SW480 rerep inactive, KB-V1 cytotox inactive, HT1080NT lethal inactive, HT1080 IDH1KD tx inactive and KB-3-1 tox inactive.
`Brc1cc(Br)c2ncnc(N3CCCCC3)c2c1` gave MCF10A rerep 5.8µM, SW480 rerep inconclusive, KB-V1 cytotox inconclusive, HT1080NT lethal 9.2µM, HT1080 IDH1KD tx inconclusive and KB-3-1 tox 8.2µM.
CCOc1ccc(C(CCc2ccccc2)NC(=O)c2ccccc2OC)cc1OCC (stereo not given) was read as MCF10A rerep 20.6µM, SW480 rerep inconclusive, KB-V1 cytotox inconclusive, HT1080NT lethal inconclusive, HT1080 IDH1KD tx inconclusive and KB-3-1 tox inactive.
Cc1ccc(S(=O)(=O)/N=C2/C=C(C3C(=O)CC(C)(C)CC3=O)C(=O)c3ccccc32)cc1 was read as MCF10A rerep inconclusive, SW480 rerep inconclusive, KB-V1 cytotox 16µM, HT1080NT lethal inactive, HT1080 IDH1KD tx inconclusive and KB-3-1 tox inactive.
`O=C(c1ccoc1)N1CCN(c2cc(-c3ccccc3)nc3cc(-c4ccccc4)nn23)CC1` gave KB-V1 cytotox inconclusive, HT1080NT lethal inactive, HT1080 IDH1KD tx inconclusive and KB-3-1 tox 16µM.
Screening Cc1ccc(C)c(NC(=O)c2ccc(N(C)S(C)(=O)=O)cc2)c1 returned MCF10A rerep inactive, SW480 rerep inactive, KB-V1 cytotox inactive, HT1080NT lethal inactive[9.24 µM], HT1080 IDH1KD tx inactive and KB-3-1 tox inactive.
For Cc1ccc(C)c(Cn2nnc(C(=O)Nc3ccc4c(c3)OCCO4)c2N)c1 the results were MCF10A rerep inactive, SW480 rerep inactive, KB-V1 cytotox inactive, HT1080NT lethal inactive, HT1080 IDH1KD tx inactive and KB-3-1 tox inconclusive.
`N/C(Cc1ccc([N+](=O)[O-])cc1)=N\OC(=O)c1cccc(Br)c1` gave MCF10A rerep inconclusive, SW480 rerep 12µM, KB-V1 cytotox inactive, HT1080NT lethal inactive, HT1080 IDH1KD tx inactive and KB-3-1 tox inactive.
`Cn1c(=O)c2c(nc(CN3CCOCC3)n2CCc2ccccc2)n(C)c1=O` gave MCF10A rerep inactive, SW480 rerep inactive, KB-V1 cytotox inactive, HT1080NT lethal inactive, HT1080 IDH1KD tx inactive and KB-3-1 tox inactive.
Screening COc1cc2nc3n(c(=O)c2cc1OC)-c1ncccc1C(=O)NC3Cc1ccccc1 (stereo not given) returned KB-V1 cytotox inactive, HT1080NT lethal inactive, HT1080 IDH1KD tx inactive and KB-3-1 tox inactive.
Screening Cc1ccc(S(=O)(=O)/N=C2\C=C(NS(=O)(=O)c3ccccc3)C(=O)c3ccccc32)c(C)c1 returned MCF10A rerep inconclusive, SW480 rerep inactive, KB-V1 cytotox inactive, HT1080NT lethal inactive, HT1080 IDH1KD tx inactive and KB-3-1 tox inactive.
CC(C)Cn1cc(C(=O)NCCCN2CCCC2=O)c2c3ccccc3n(C)c2c1=O was read as MCF10A rerep inactive, SW480 rerep inactive, KB-V1 cytotox 5.8µM, HT1080NT lethal inactive, HT1080 IDH1KD tx inactive and KB-3-1 tox inactive.
Cc1cccc(-n2ccnc2SCC(=O)Nc2nccs2)c1 was read as MCF10A rerep inactive, SW480 rerep inactive, KB-V1 cytotox inactive, HT1080NT lethal inactive, HT1080 IDH1KD tx inactive and KB-3-1 tox inactive.
`CC(C)COc1nc2ccccc2nc1C(C#N)C(=O)NC1CCCCC1` (stereo not given) gave MCF10A rerep 5.8µM, SW480 rerep inactive, KB-V1 cytotox inactive, HT1080NT lethal inactive, HT1080 IDH1KD tx inactive and KB-3-1 tox inactive.
`CN(C)c1cccc(C(=O)NNC(=O)/C=C/c2cccs2)c1` gave MCF10A rerep inactive, SW480 rerep inactive, KB-V1 cytotox inactive, HT1080NT lethal inactive, HT1080 IDH1KD tx inactive and KB-3-1 tox inconclusive.
For CN(C)c1ccc(C(=O)OCc2ccccc2)cc1 the results were MCF10A rerep inactive, SW480 rerep inactive, KB-V1 cytotox inactive, HT1080NT lethal inactive, HT1080 IDH1KD tx inactive and KB-3-1 tox inactive.
For CCCC[n+]1c(-c2ccc(Cl)cc2Cl)csc1Nc1ccccc1 the results were MCF10A rerep 23µM, SW480 rerep inactive, KB-V1 cytotox inconclusive, HT1080NT lethal inactive, HT1080 IDH1KD tx inactive and KB-3-1 tox inactive.
Screening CC#Cc1cc2c(cc1O)CCC1C2CCC2(C)C(O)CCC12 (stereo not given) returned MCF10A rerep 8.2µM, SW480 rerep 9.2µM, KB-V1 cytotox inconclusive, HT1080NT lethal 8.2µM, HT1080 IDH1KD tx inconclusive and KB-3-1 tox 2.6µM.
`Cc1nc(SC(C(N)=O)c2ccccc2)c(C#N)c(C)c1C` (stereo not given) gave MCF10A rerep inactive, SW480 rerep inactive[9.22 µM], KB-V1 cytotox inactive, HT1080NT lethal inactive, HT1080 IDH1KD tx inactive and KB-3-1 tox inactive.
CN(C)/C=N/C1=C(C#N)C(c2cccs2)c2ccc3ccccc3c2O1 (stereo not given) was read as MCF10A rerep inconclusive, SW480 rerep 5.2µM, KB-V1 cytotox 5.8µM, HT1080NT lethal 7.3µM, HT1080 IDH1KD tx 7.3µM and KB-3-1 tox 2.6µM.
Cc1ccc(NC(=S)N2CCN(C)CC2)c(C)c1 was read as MCF10A rerep inactive, SW480 rerep inactive, KB-V1 cytotox inactive, HT1080NT lethal inactive, HT1080 IDH1KD tx inactive and KB-3-1 tox inactive.
